Results: PubChem BioAssay (EPA / NIEHS)
Where “and” joins values, the source holds several entries; their conditions need not be identical. Equal entries are not always repeated. Records with an inconclusive call do not appear. Some structures have more than one record in an assay (separate samples or runs), and their calls can disagree. Calls of active or inactive are those of the source. How the source made its calls, unless noted: active means hit-call score of the fitted dose curve at least 0.9, where 1 is the maximum; inconclusive means response in the unintended direction; inactive means score below 0.9.

Assays:
[1] = BSK_3C_VCAM1: BioMAP Diversity Plus: 3C Assay for Vascular cell adhesion molecule 1 (VCAM1) Biomarker Activity (AID 2282999; active means hit-call score of the fitted dose curve at least 0.9, where 1 is the maximum; inactive means score below 0.9); conditions: BioMAP 3C HUVEC, VCAM1 ELISA, cytokine-stimulated; actives raise or lower the signal
How it was run: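 Human umbilical vein endothelial cells (3C system), biomarker read by ELISA 24 h after dosing; bidirectional fit against DMSO baseline. Cytotoxicity tracked by SRB total-protein staining in parallel cultures at biomarker time.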

[2] = BSK_4H_Eotaxin3: BioMAP Diversity Plus: 4H Assay for Eotaxin 3 Biomarker Activity (AID 2283000; active means hit-call score of the fitted dose curve at least 0.9, where 1 is the maximum; inactive means score below 0.9); conditions: primary human endothelial cells (HUVEC); actives raise or lower the signal
How it was run: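 Eotaxin-3 (CCL26) levels were measured by ELISA in HUVEC primary cultures 24 h post-dosing. Gain or loss of signal was fitted in both directions, with DMSO serving as baseline and negative control.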

[3] = read-out: Intercellular Adhesion Molecule 1 (ICAM1), ICAM1 (gene 3383); assay: BSK_3C_ICAM1: BioMAP Diversity Plus: 3C Assay for Intercellular Adhesion Molecule 1 (ICAM1) Biomarker Activity (AID 2283003; active means hit-call score of the fitted dose curve at least 0.9, where 1 is the maximum; inactive means score below 0.9); conditions: primary human endothelial cells (HUVEC); actives raise or lower the signal
How it was run: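 HUVEC primary cells stimulated under 3C conditions; ICAM1 measured by ELISA 24 h after compound dosing. Curves fitted bidirectionally against the DMSO baseline. Overt cytotoxicity checked by SRB staining of parallel cultures.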

[4] = BSK_3C_Proliferation: Cell Proliferation Assessment in the BioMAP Diversity Plus: 3C Assay (AID 2283006; active means hit-call score of the fitted dose curve at least 0.9, where 1 is the maximum; inactive means score below 0.9;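 on AC50: potency may reflect either rise or fall in cell number versus DMSO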); conditions: primary human endothelial cells (HUVEC)
How it was run: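 Subconfluent HUVEC (3C system) cultured with chemical; relative cell number read at 48 h by sulforhodamine B total-protein staining (0.1% SRB after 10% TCA fixation, 560 nm). Bidirectional fit relative to DMSO.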

[5] = biological target: human Peroxisome Proliferator-activated Receptor delta (PPARd), PPARD (gene 5467) (UniProt Q03181); assay: ATG_PPARd_TRANS: Attagene TRANS-FACTORIAL HepG2 Assay for human Peroxisome Proliferator-activated Receptor delta (PPARd) (AID 2283002)
human Peroxisome Proliferator-activated Receptor delta (PPARd), PPARD (gene 5467), sequence (Q03181 whole entry, looked up, the tested form may be a part): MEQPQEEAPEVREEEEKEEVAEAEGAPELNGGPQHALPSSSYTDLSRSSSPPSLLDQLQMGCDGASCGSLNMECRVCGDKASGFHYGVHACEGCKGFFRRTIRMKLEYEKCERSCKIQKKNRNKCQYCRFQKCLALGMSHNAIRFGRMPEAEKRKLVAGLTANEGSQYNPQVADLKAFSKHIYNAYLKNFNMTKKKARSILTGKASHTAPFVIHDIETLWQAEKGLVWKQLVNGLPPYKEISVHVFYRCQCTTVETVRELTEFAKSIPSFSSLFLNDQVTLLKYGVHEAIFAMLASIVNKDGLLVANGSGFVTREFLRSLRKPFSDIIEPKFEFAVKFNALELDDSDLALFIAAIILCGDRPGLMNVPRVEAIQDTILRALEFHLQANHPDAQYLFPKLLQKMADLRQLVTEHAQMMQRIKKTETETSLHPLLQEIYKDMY
How it was run: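 HepG2 cells transiently transfected with GAL4-UAS multiplexed reporter units driven by exogenous chimeric NR-GAL4 proteins; 24 h compound exposure. Reporter mRNA measured by RT-PCR, 6-FAM primer extension, HpaI digestion and capillary electrophoresis; gain of signal fitted relative to DMSO.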

[6] = biological target: human Retinoic Acid Receptor beta (RARb), RARB (gene 5915) (UniProt P10826); assay: ATG_RARb_TRANS: Attagene TRANS-FACTORIAL HepG2 Assay for human Retinoic Acid Receptor beta (AID 2283004)
human Retinoic Acid Receptor beta (RARb), RARB (gene 5915), sequence (P10826 whole entry, looked up, the tested form may be a part): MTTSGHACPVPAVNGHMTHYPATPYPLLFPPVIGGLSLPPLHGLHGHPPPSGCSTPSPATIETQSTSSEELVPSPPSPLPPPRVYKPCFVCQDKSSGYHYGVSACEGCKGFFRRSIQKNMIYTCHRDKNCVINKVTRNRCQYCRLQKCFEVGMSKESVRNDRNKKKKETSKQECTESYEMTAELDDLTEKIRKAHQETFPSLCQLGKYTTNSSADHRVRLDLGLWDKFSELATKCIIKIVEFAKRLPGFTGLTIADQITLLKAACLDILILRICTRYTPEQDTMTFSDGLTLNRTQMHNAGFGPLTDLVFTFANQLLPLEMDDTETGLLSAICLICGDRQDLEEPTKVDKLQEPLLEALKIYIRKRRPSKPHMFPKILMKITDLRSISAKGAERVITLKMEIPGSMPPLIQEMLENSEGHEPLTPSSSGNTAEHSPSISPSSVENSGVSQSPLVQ
How it was run: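 HepG2 cells were transiently transfected with GAL4-UAS reporter units that report activity of exogenous chimeric NR-Gal4 proteins, then exposed to compound for 24 h. Reporter mRNA was quantified by RT-PCR with capillary electrophoresis fluorescence, as gain of signal over DMSO.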

[7] = biological target: Retinoic acid receptor alpha (Homo sapiens) (UniProt P10276); assay: ATG_RARa_TRANS: Attagene TRANS-FACTORIAL HepG2 Assay for human Retinoic Acid Receptor alpha (RARa) (AID 2283005);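 on AC50: potency for increased reporter signal meaning RARa activation over DMSO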
Retinoic acid receptor alpha (Homo sapiens), sequence (P10276 whole entry, looked up, the tested form may be a part): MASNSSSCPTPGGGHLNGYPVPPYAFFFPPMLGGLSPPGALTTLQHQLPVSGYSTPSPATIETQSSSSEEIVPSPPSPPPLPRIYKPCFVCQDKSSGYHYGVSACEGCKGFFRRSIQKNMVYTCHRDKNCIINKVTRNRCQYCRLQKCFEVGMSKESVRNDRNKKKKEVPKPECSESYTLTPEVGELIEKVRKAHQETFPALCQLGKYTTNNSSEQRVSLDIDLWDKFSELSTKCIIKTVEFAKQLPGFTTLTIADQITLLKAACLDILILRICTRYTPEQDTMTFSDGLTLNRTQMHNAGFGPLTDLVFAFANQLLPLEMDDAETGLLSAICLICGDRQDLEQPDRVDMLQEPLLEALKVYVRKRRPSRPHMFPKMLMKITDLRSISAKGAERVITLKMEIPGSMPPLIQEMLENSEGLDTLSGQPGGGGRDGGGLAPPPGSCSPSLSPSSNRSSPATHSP
How it was run: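 HepG2 transiently transfected with multiplex GAL4-UAS reporter units including a human RARa–GAL4 chimera; 24 h compound exposure. Reporter mRNA quantified by RT-PCR, 6-FAM labeling and capillary electrophoresis; gain of signal versus DMSO.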

[8] = biological target: Peroxisome proliferator-activated receptor gamma (Homo sapiens) (UniProt P37231); assay: ATG_PPARg_TRANS: Attagene TRANS-FACTORIAL HepG2 Assay for human Peroxisome Proliferator-activated Receptor-gamma (PPARg) (AID 2283007)
Peroxisome proliferator-activated receptor gamma (Homo sapiens), sequence (P37231 whole entry, looked up): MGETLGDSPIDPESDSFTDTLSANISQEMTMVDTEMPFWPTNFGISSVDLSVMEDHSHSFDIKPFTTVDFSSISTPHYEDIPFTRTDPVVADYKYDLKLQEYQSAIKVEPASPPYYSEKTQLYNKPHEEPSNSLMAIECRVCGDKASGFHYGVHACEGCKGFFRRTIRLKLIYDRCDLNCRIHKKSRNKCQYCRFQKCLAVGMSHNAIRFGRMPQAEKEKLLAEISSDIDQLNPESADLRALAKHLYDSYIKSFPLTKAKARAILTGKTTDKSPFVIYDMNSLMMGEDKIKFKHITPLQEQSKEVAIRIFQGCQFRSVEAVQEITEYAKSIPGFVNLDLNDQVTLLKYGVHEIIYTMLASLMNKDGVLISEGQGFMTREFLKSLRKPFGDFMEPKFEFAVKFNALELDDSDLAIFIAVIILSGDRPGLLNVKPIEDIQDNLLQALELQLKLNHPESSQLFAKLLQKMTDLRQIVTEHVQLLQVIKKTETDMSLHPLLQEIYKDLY
How it was run: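 Human hepatoma HepG2, transient MRTU transfection, 24 h treatment. mRNA reporter signal by RT-PCR plus capillary electrophoresis, fluorescence detection; fitted for increase over DMSO negative control.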

[9] = biological target: Nuclear receptor subfamily 1 group I member 2 (Homo sapiens) (UniProt O75469); assay: ATG_PXR_TRANS: Attagene TRANS-FACTORIAL HepG2 Assay for human Pregnane X Receptor (PXR) (AID 2283008)
Nuclear receptor subfamily 1 group I member 2 (Homo sapiens), sequence (O75469 whole entry, looked up, the tested form may be a part): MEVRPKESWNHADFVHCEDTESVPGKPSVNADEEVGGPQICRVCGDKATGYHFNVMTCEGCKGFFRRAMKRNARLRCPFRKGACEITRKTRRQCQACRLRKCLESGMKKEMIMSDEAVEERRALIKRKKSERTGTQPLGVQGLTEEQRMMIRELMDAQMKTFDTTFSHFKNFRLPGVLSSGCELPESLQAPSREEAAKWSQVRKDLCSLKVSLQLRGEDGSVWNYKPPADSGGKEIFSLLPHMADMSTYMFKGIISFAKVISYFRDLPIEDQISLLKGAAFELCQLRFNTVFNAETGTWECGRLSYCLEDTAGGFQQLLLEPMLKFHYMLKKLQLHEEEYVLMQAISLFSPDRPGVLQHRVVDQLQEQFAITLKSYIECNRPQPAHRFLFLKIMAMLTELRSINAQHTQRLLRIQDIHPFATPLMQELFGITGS
How it was run: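 HepG2 cells transiently transfected with multiple reporter units, here a PXR-GAL4 chimera driving a GAL4-UAS reporter; 24 h compound exposure. Reporter mRNA measured by RT-PCR, FAM labelling and capillary electrophoresis; gain of signal fitted against DMSO baseline.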

[10] = biological target: human Peroxisome Proliferator-activated Receptor alpha (PPARa), PPARA (gene 5465) (UniProt Q07869); assay: ATG_PPARa_TRANS: Attagene TRANS-FACTORIAL HepG2 Assay for human Peroxisome Proliferator-activated Receptor alpha (PPARa) (AID 2283001);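 on AC50: potency for gain of reporter signal over DMSO so agonist or activator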
human Peroxisome Proliferator-activated Receptor alpha (PPARa), PPARA (gene 5465), sequence (Q07869 whole entry, looked up, the tested form may be a part): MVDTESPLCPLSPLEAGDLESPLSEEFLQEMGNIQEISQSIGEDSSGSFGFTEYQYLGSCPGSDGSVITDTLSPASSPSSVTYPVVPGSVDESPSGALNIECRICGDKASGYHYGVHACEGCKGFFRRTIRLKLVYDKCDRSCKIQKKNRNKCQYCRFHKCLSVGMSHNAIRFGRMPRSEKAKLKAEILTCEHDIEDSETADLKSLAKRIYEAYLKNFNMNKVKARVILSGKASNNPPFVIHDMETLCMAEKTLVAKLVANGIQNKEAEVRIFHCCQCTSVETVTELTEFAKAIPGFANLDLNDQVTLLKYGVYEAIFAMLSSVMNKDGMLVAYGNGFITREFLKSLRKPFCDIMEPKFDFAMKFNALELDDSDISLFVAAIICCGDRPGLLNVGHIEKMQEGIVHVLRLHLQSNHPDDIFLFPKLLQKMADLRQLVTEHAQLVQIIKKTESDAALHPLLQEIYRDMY
How it was run: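 HepG2 cells transiently transfected with multiplexed GAL4-UAS reporters driven by exogenous chimeric NR-Gal4 proteins; reporter mRNA measured after 24 h dosing. Read-out by RT-PCR, 6-FAM labelling, HpaI digestion and capillary electrophoresis; gain of signal versus DMSO.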

Measured: AC50

C1CC2OC2CC1C1CO1 (stereo not drawn)
inactive: [1] | [2] | [3] | [4]

Cc1cccc(C)c1N
inactive: [1] | [2] | [3] | [4]

ClC1=C(Cl)[C@]2(Cl)[C@@H]3[C@@H]4C[C@@H]([C@H]5O[C@@H]45)[C@@H]3[C@@]1(Cl)C2(Cl)Cl
active: [7] 0.855 µM | [4] 14.5 µM | [9] 2.84 µM
not listed: [10]
inactive: all other assays above

CN(C)c1nc(=O)n(C2CCCCC2)c(=O)n1C
inactive: [1] | [2] | [3] | [4] | [8]

c1cc2ccc3cccc4ccc(c1)c2c34
not listed: [10]
inactive: all other assays above

Oc1ccc(Cl)cc1Cl
inactive: [1] | [2] | [10] | [3] | [4] | [8]

CCCN(CCC)N=O
inactive: [1] | [2] | [3] | [4]

CC(c1ccc(O)cc1)(c1ccc(O)cc1)c1ccc(O)cc1
active: [1] 29.8 µM | [2] 31.4 µM | [4] 28 µM | [9] 2.93 µM
inactive: [5] | [3] | [8]

Oc1ccc(C(c2ccc(O)cc2)(C(F)(F)F)C(F)(F)F)cc1
active: [1] 33.6 µM | [2] 34.8 µM | [3] 38.3 µM | [4] 12.8 µM | [9] 6 µM [middle of 4 runs]
inactive: [5] | [8]

CCSC(=O)N(CC)C1CCCCC1
inactive: [1] | [2] | [3] | [4] | [8] | [9]

Cc1cccc([N+](=O)[O-])c1
inactive: [1] | [2] | [3] | [6] | [4]

C[C@]12CCC(=O)C=C1CC[C@@H]1[C@@H]2CC[C@]2(C)C(=O)CC[C@@H]12
inactive: [1] | [2] | [5] | [3] | [6] | [7] | [4] | [8] | [9]
active: [9] 7.27 µM and 26.8 µM

N#Cc1ccc(N(CC(N)=O)CC(F)(F)F)cc1C(F)(F)F
not listed: [5] | [7] | [10]
inactive: all other assays above

CCC(C)(c1ccc(O)cc1)c1ccc(O)cc1
inactive: [1] | [2] | [10] | [3] | [8]
active: [4] 26.8 µM | [8] 46.1 µM | [9] 2.52 µM [middle of 4 runs]

CCOCCOC(C)=O
not listed: [6] | [7] | [10]
inactive: all other assays above

CCOC(=O)C(O)(c1ccc(Cl)cc1)c1ccc(Cl)cc1
active: [1] 34.7 µM | [2] 34.6 µM | [3] 37.9 µM | [4] 30.1 µM | [8] 11.1 µM | [9] 18.3 µM
inactive: [5]

Cc1ccccc1CO[C@@H]1C[C@@]2(C(C)C)CC[C@]1(C)O2
active: [8] 32.3 µM | [9] 5.24 µM
not listed: [10]
inactive: all other assays above

CCOP(=S)(OCC)SCSC(C)(C)C
active: [4] 29.3 µM | [9] 3.49 µM and 2.9 µM
inactive: [1] | [2] | [5] | [3] | [8]

OCC(O)CO
inactive: [5] | [6] | [7] | [8] | [9]
active: [10] 36.7 µM | [8] 50 µM
